The whole screen tested about 390,000 compounds, of which about 17,000 (4.4%) were called active. Entries that show only a call come without a potency. Roughly 8% stayed inconclusive and do not appear here. For the sample, actives were picked, then their nearest neighbours and some compounds at random. Unmarked numbers belong to inactive results. The call rests on the fitted dose curve; in most records, active means well fitted inhibition curve with a large enough effect; inconclusive means small, poorly fitted or top-dose-only effect; inactive means no such curve, though single readings can be large or run the other way.
Potency means the concentration at half of the fitted maximal effect.

Lysine-specific demethylase 4A (Homo sapiens), sequence (O75164 whole entry, looked up, the tested form may be a part): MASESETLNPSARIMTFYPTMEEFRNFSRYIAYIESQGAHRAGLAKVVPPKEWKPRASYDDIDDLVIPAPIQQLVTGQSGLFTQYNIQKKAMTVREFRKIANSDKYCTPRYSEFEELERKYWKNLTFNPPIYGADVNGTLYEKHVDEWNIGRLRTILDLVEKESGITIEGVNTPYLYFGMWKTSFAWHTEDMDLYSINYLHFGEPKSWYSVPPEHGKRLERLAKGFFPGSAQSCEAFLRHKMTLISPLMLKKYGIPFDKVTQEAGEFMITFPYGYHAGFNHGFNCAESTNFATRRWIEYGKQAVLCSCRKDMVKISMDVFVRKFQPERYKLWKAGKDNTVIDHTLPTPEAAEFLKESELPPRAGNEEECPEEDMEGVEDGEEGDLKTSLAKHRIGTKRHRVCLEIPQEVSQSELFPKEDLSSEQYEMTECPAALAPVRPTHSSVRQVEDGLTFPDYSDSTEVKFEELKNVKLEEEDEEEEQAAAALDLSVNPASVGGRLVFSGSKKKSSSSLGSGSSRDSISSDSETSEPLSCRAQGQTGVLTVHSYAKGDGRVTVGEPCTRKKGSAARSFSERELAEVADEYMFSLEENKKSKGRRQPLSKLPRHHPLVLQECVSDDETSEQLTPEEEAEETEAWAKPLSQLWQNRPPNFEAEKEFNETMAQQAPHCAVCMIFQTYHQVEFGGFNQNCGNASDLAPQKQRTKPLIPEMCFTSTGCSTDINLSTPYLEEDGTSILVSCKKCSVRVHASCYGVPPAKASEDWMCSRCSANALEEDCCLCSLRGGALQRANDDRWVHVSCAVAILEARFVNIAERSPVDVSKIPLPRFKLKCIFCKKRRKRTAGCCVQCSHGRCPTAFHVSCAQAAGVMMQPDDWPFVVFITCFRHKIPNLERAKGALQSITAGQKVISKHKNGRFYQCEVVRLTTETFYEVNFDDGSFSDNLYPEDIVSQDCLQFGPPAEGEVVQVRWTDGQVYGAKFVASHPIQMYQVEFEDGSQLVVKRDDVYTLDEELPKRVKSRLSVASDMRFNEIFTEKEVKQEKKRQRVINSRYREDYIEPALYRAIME

For the test, the target named is Lysine-specific demethylase 4A (Homo sapiens) (UniProt O75164). As to the kind of experiment: qHTS Assay for Inhibitors of JMJD2A-Tudor Domain. Further: nearly all actives have a fitted effect of over 50% in size. As to conditions: AlphaScreen JMJD2A-Tudor / H3K4me3 peptide binding; series mostly up to 114 µM. The source says:
JMJD2A is a jumonji-domain-containing lysine demethylase that uses Fe(II) together with 2-OG to effect oxidative demethylation of histones. Methylation is one of many […] modification that affect epigenetic transcription. […] It is proposed that the functions of JmjD2A binding to the histones, is to maintain marks after they are installed and to spread the modifications by […], establishing a self-propagating cycle for rapid methylation over a large area of chromatin. […] Thus, small molecule targeting of the JMJD2A-tudor domain interaction with its target methylhistone mark is expected to enable sophisticated experiments probing the fine regulatory pathways leading to selective demethylation of a given methyllysine locus based on the methylation state of adjacent histone marks. A quantitative high throughput AlphaScreen has been developed to identify small molecule inhibitors based on a protocol published by NCGC and SGC [4].
Although AlphaScreen has significant advantages with its utility in a variety of epigenetic target assays, the primary screening data provided in this deposition should be used with caution due to the prevalence of screening artifacts. The top compound concentration tested was high (>100uM) in this assay, which increases number of actives and potential artifacts. An AlphaScreen counterscreen is highly recommended to be run against any putative actives to eliminate non-specific artifacts. Alternatively, one can use other AlphaScreen assays in PubChem to filter out promiscuous hits.
[1] Lee, J. et al. Distinct binding modes specify the recognition of methylated histone H3K4 and H4K20 by JMJD2A-tudor. Nat Struct Mol Biol. 15(1); 109-11. 2008. PMID: 18084306
[2] Yasgar, et al. Compound Management for Quantitative High-Throughput Screening. JALA. 2008 Apr;13(2):79-89. PMID: 18496600
[3] Inglese, et al. Quantitative high-throughput screening: a titration-based approach that efficiently identifies biological activities in large chemical libraries. Proc Natl Acad Sci. 1;103(31):11473-8. 2006. PMID: 16864780
[4] Quinn et al. A homogeneous method for investigation of methyl-dependent protein-protein interactions in epigenetics. Nucleic Acids Res., 38(2):e11. 2010. PMID: […]
[5] Baell,Holloway. New substructure filters for removal of pan assay interference compounds (PAINS) from screening libraries and for their exclusion in bioassays. J Med Chem. 53(7):2719-40. 2010. PMID: 20131845
NIH Molecular Libraries Probe Production Network [MLPCN]
NIH Chemical Genomics Center [NCGC]
Structural Genomics Consortium (SGC)
To each well of a 1,536w plate, 2ul of JMJD2A-Tudor (final 100nM) and 1ul biotinylated histone peptide methylated at Lys4 [b-H3(1-18)K4me3] (final 50nM) were added in 1x PBS buffer, pH 7.4, containing 0.01% Tween-20, using a nanoliter dispenser. Formation of a protein-peptide complex proceeded at room temperature for 30 min. A Kalypsys pin-tool transferred 23nl of library compound solution in DMSO to each well. Following a 30 min incubation of the protein-peptide complex with compounds at room temperature, a mixture of 40 µg/mL each streptavidin-coated donor and nickel chelate acceptor AlphaScreen beads (final 10 µg/mL) was added in a 1ul dispense for a final volume of 4ul, followed by a brief centrifugation (1000 rpm, 1 min). Plates were incubated protected from the light for 20 min at room temperature. Microplates were then read on an EnVision multilabel plate reader using the 1,536 plate HTS AlphaScreen aperture (excitation time 80 ms, measurement time 240 ms).
(qHTS replaces the single test concentration by a dilution series.)
Consider `O=C(Nc1ccc2nc(SCC(=O)N3CCCc4ccccc43)sc2c1)c1ccc(F)cc1`, for which the Potency result is “inactive”.
Regarding `Cc1ccc(-c2nc(=N)sn2Cc2ccccc2)cc1`, the Potency was 4.47 µM (active).
Regarding `CC(C)Cn1c(=O)c2ccccc2n2c(CCC(=O)N3CCN(c4cccc(Cl)c4)CC3)nnc12`, the Potency entry was “inactive”.
With `Cc1c(-c2cccc(NC(=O)C(C)(C)C)c2)nc2ncccn12`, the Potency entry was “inactive”.
Regarding `CCC(CC)NC(=O)/C=C/c1cccc([N+](=O)[O-])c1`, the activity change, negative = inhibition was 6.03% [at 57.1 µM].
Take `Cc1ccc(NC(=O)Cn2c(=O)n(-c3ccccc3)c(=O)c3c4c(sc32)CCCC4)cc1`: the Potency entry was “inactive”.
The same measure, in the same setting: then `Cc1ccc(NC(=O)/C(=C\c2ccccc2)NC(=O)c2ccco2)cc1`, with “inactive”; and `CCc1ccc(Sc2cc(C(=O)NCCCOC(C)C)c3ccccc3n2)cc1`, with “inactive”; and `COc1cccc(NC(=O)c2nn(C34CC5CC(CC(C5)C3)C4)cc2[N+](=O)[O-])c1`, with “inactive”.
For the compound `COc1ccc(OCC(=O)Nc2ccc(N3CCC(C)CC3)cc2)cc1`, the Potency result was “inactive”.
Same read-out and setting: the entry for `N#Cc1c(-c2ccccc2)c(-c2ccccc2)n[nH]c1=O` is “inactive”; for `CC(=O)N1CCN(c2ccc(NCc3ccc(C(C)C)cc3)cc2)CC1` it is 44.7 µM (active); for `Cc1ccccc1OCC(=O)Nc1nnc(S(=O)(=O)N2CCCC2)s1` it is “inactive”.
On the same count and under the same terms, the figure for `CCN(CC)CCCSc1nc2ccccc2s1` is 28.2 µM (active); for `CCC(=O)N1CCc2cc(S(=O)(=O)NC(C(=O)Nc3ccc(C(C)=O)cc3)C(C)C)ccc21` (stereo unspecified) it is “inactive”; for `Cc1[nH]n(-c2ccccc2)c(=O)c1CCOC(=O)c1ccc(C(F)(F)F)cc1` it is “inactive”.
The same measure, in the same setting: then `COc1ccc(OCCCC(=O)Oc2ccc(OC)cc2)cc1`, with “inactive”; and `COc1ccc(Nc2ncc(C(=O)Nc3cc(C)ccc3OC)c3ccccc23)cc1`, with “inactive”.
For `O=C(C1CCN(Cc2ccc(Cl)cc2)CC1)N1CCN(Cc2ccc3c(c2)OCO3)CC1`, the Potency was 2.51 µM (active).
For `Cc1cccc(CCNC(=O)c2ccc3c(c2)nc2n3CCC(C)C2)c1` (stereo unspecified), the Potency result is “inactive”.
Same read-out and setting: then `COc1cc(Br)c(-c2sc(Nc3ccccc3)n[n+]2-c2ccccc2)cc1OC`, with “inactive”; and `COc1ccc(-c2cc(C(=O)NC(Cc3c[nH]c4ccccc34)C(=O)O)c(C)o2)cc1OC` (stereo unspecified), with 22.4 µM (active); and `COc1ccc(-c2cc(C(=O)N3CCN(c4ccc(F)cc4)CC3)no2)cc1`, with “inactive”.
As for `CCC1CCCCN1S(=O)(=O)c1ccc(NC(=O)c2cc(=O)c3ccccc3o2)cc1` (stereo unspecified), the Potency result was “inactive”.
Take `S=c1[nH]nc(/C=C/c2ccccc2)o1`: the Potency result is “inactive”.
The same measure, in the same setting: the figure for `COc1ccc(C2Nc3cccc(OC)c3C(=O)N2Cc2ccccc2)cc1COc1ccc(NC(C)=O)cc1` (stereo unspecified) is 56.2 µM (active).
`CCCCN(C)CCC(=O)Nc1ccc(Cl)cc1`: the Potency result is “inactive”.
Regarding `O=C(C1CCN(C2CCN(Cc3cccc4c3OCO4)CC2)CC1)N1CCOCC1`, the Potency entry is “inactive”.
For `Cc1ccc2[nH]cc(CCNC(=O)C3CCCCC3)c2c1`, the Potency result was “inactive”.
On the same count and under the same terms, the entry for `CCC(=O)N1CCc2cc(S(=O)(=O)NCCC(=O)Nc3cccc(C)c3C)ccc21` is “inactive”; for `Cc1ccc(C)c(Nc2nnc(-c3ccc(C)c(S(=O)(=O)N4CCCCC4)c3)c3ccccc23)c1` it is “inactive”.
Same read-out and setting: then `CCCS(=O)(=O)N1CCC(n2c(C(F)(F)F)nc3cccnc32)CC1`, with “inactive”; and `COc1cccc2cc(-c3nc(Cl)c4c5c(sc4n3)CC(C)CC5)c(=O)oc12` (stereo unspecified), with “inactive”.
`Cc1c(NS(=O)(=O)c2ccc(NC3CCCC3)c([N+](=O)[O-])c2)c(=O)n(-c2ccccc2)n1C`: the Potency result was “inactive”.
Regarding `COc1ccc(NC(=O)C2C3C=CC(C3)C2C(=O)NCc2ccccn2)c(OC)c1` (stereo unspecified), the Potency was 50.1 µM (active).
Consider `CC1C(=O)N(Cc2ccccc2)c2ccccc2N1C(=O)c1ccccc1` (stereo unspecified), for which the Potency entry was “inactive”.
As for `COc1ccc(Cc2nc3ccc(C(=O)NCc4ccccc4C)cc3o2)cc1`, the Potency entry is “inactive”.
On the same count and under the same terms, then `C/C(=N\NC(=O)c1ccccc1F)c1ccccn1`, with 35.5 µM (active); and `Cc1ccc2nc(-c3ccc(O)cc3)c(Nc3ccc4c(c3)OCO4)n2c1`, with “inactive”; and `Cc1ccc(Cl)cc1N1CCN(C(=O)CN2C(=O)COc3ccc(S(=O)(=O)N4CCOCC4)cc32)CC1`, with “inactive”.
The same measure, in the same setting: then `CCc1ccccc1NC(=O)CSc1nc(C)c(C(=O)Nc2ccccc2)c(-c2ccc(Cl)cc2)c1C#N`, with “inactive”.
For the compound `Cc1cc(C)c(NC(=O)Cn2c(SCC(=O)NCc3ccccc3)nc3ccccc32)c(C)c1`, the Potency entry was “inactive”.
Consider `COc1ccc(Cn2ccnc2SCC(=O)NCc2ccco2)cc1`, for which the Potency entry is “inactive”.
For the compound `Oc1ccc(N=Nc2nccs2)c(O)c1`, the Potency was 35.5 µM (active).
As to `Cn1c(=O)n(Cc2c(F)cccc2Cl)c(=O)c2c1nc1n2CCN1c1ccc(F)cc1`, the Potency entry is “inactive”.
The same measure, in the same setting: then `COc1ccc(OC)c(NC(=O)C2CCCN(S(=O)(=O)c3ccc4c(c3)CCCC(=O)N4)C2)c1` (stereo unspecified), with “inactive”; and `O=C(OC12CC3CC(CC(C3)C1)C2)c1ccc(NCc2cc(O)ccc2O)cc1`, with 56.2 µM (active).
With `COC(=O)c1c(NC(=O)CCCOc2ccccc2)sc2c1CCC(C)C2` (stereo unspecified), the Potency result is “inactive”.
The same measure, in the same setting: the entry for `Cc1cc(/C=C2/NC(=O)NC2=O)c(C)n1-c1cccnc1` is “inactive”.
On the same count and under the same terms, the entry for `COc1cc(NS(=O)(=O)c2cccs2)cc(OC)c1` is “inactive”; for `C/C=C/c1ccc(OCC(O)CN2CCCCCCC2)c(OC)c1` (stereo unspecified) it is 3.16 µM (active).

The record behind these values is PubChem BioAssay AID504339 (National Center for Advancing Translational Sciences (NCATS), 2011).
